NRP1-CendR mod = modulators of CendR peptide binding to NRP-1, primary screen, biochemical, fluorescence polarization, uHTS | FAM-RPARPAR peptide binding to NRP-1 | inhibition, % at 25 µM | 360,000 compounds, 0.85% hits | AID 602438, 2012;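 active means inhibition or corrected inhibition above about 18%, plus a signal ratio from 0.5 to 1.5, limit read from the data, passing the limit was not always enough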
ERp5 inh = inhibitors of ERp5-driven insulin aggregation, primary screen, biochemical, turbidity, absorbance 650 nm, single point; 90 min; inhibition, % at 9.99 µM; 350,000 compounds, 0.05% hits; AID 651711, 2012;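 active means mean replicate inhibition above about 25%, with every replicate also reaching it, limit read from the data, passing the limit was not always enough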
Target sequence (Q15084 whole entry, looked up): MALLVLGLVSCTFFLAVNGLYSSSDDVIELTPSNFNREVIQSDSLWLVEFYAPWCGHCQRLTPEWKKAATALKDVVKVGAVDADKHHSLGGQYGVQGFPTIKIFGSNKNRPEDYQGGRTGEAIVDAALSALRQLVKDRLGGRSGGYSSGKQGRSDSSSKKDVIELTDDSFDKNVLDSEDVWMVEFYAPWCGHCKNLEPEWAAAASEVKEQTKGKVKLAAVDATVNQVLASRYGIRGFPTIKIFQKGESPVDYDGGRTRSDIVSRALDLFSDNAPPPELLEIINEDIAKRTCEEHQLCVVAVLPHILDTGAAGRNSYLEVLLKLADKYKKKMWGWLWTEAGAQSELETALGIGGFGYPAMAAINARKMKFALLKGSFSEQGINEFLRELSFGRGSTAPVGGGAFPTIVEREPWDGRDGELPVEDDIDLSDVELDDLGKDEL
ARNT-TACC3 inh = disruptors of ARNT/TACC3 protein interaction, primary screen, biochemical, AlphaScreen, single concentration | inhibition, % at 9.99 µM | AlphaScreen His-ARNT PAS-B/GST-TACC3 binding, luminescence; TACC3 fragment carries E629A point mutation | AID 623870, 2012 | 390,000 compounds, 0.66% hits | Transforming acidic coiled-coil-containing protein 3 (Homo sapiens), Q9Y6A5;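 active means mean inhibition of replicates at least 50% and at least half of replicates each reaching 50%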
PglD DTNB = C. jejuni PglD acetyltransferase inhibitors, primary screen, biochemical, DTNB colorimetric, single point. inhibition, % at 12.5 µM. 360,000 compounds, 0.098% hits. UDP-N-acetylbacillosamine N-acetyltransferase PglD (Campylobacter jejuni). purified PglD enzyme, DTNB colorimetric CoA detection; in the data active means inhibition above about 16%, passing the limit was not always enough
PDI turbidity = inhibitors of human PDI, primary screen, biochemical, turbidity, single point, plate reader. PDI insulin aggregation turbidity, A650, 90 min. inhibition, % at 10 µM. 350,000 compounds, 0.052% hits;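 active means mean inhibition across replicates of 30% or more, whatever share of single replicates reach that level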
ALR inh = inhibitors of human ALR sulfhydryl oxidase, primary screen, biochemical, H2O2 detection, HRP-luminol luminescence, single point | FAD-linked sulfhydryl oxidase ALR (Homo sapiens), P55789 | purified ALR, DTT oxidation | inhibition, % (no concentration beside the values) | 290,000 compounds, 3.8% hits | AID 485317, 2010;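 active means mean replicate inhibition above about 79%, with every replicate also reaching it, limit read from the data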
Target sequence (P55789 whole entry, looked up): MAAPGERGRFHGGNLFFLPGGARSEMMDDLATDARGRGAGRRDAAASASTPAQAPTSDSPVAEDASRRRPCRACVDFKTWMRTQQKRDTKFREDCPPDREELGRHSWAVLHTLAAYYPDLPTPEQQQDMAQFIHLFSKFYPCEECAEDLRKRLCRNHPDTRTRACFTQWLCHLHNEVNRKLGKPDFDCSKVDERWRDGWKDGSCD
PglD confirm = PglD acetyltransferase inhibitors, confirmation, biochemical, DTNB absorbance, single point, cherry-picked samples. shares compounds with PglD DTNB. Purified C. jejuni PglD, DTNB absorbance 412 nm. inhibition, % at 20 µM. 320 tested, under 10 active;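 active means mean inhibition across replicates of at least 20% with every single replicate also at 20% or more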;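 further: initial rate of CoA release by acetyl transfer from AcCoA to the UDP-4-amino sugar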
Each line names hits and unclear results; the compound was inactive in the other large screens (follow-up assays come after a bar, where shown). Only a selection was taken, and hits are over-represented in it overall.

O=C(c1cnccn1)N1CC(=O)N2[C@H](CO)[C@@H](c3ccc(C#CC4CCCCC4)cc3)[C@H]2C1	none (no result: NRP1-CendR mod, ARNT-TACC3 inh, PglD DTNB, PDI turbidity, ALR inh)
Cc1ccc(Nc2nc(CSc3nnc(-c4ccncc4)n3C)cs2)cc1	none (no result: ERp5 inh)
Cc1ccc(C(=O)Nc2oc(-c3ccccc3)cc2C#N)cc1	none (no result: ERp5 inh)
CC(=O)c1cccc(-c2cnc3c(NC=O)cc(-c4ccccc4F)cn23)c1	PglD DTNB 25 (no result: ARNT-TACC3 inh, ALR inh) | PglD confirm inactive
CC(C)(C)c1ccc(-c2nnc3sc(-c4ccncc4)nn23)cc1	PglD DTNB 24 (no result: ERp5 inh) | PglD confirm inactive
Cc1ccccc1-c1nc(CN2CCC(C(=O)N3CCN(c4ccccn4)CC3)CC2)c(C)o1	none (no result: PDI turbidity)
O=S(=O)(c1ccc2ccccc2c1)N1CCOCC1	none (no result: PglD DTNB, ALR inh)
COc1ccc(N2CCN(CCC(O)c3ccc4ccccc4c3)CC2)cc1 (centres undefined)	PglD DTNB 29 | PglD confirm inactive
CCCC/C(O)=C1\C(=O)CCCC1=NCCc1c(C)[nH]c2ccc(OC)cc12	PglD DTNB 20 | PglD confirm inactive
CCCCOCCCNC(=O)N[C@H](C(=O)O)C(C)CC (some centres undefined)	none
COc1cc(C(O)c2nc(-c3ccc(C)c(C)c3)cs2)ccc1F (centres undefined)	PglD DTNB 25 (no result: ARNT-TACC3 inh, ALR inh) | PglD confirm inactive
C[C@H]1CN([C@@H](C)CO)C(=O)c2cc(NC(=O)Cc3ccccc3)ccc2O[C@@H]1CN(C)CC1CCCCC1	none (no result: NRP1-CendR mod, PDI turbidity, ALR inh)
COCCNC(=O)CCCC(=O)NCCOC	PglD DTNB 35 (no result: ERp5 inh, ALR inh) | PglD confirm inactive
COc1cccc(S(=O)(=O)Nc2ccc3c(c2)OC[C@@H](C)N(Cc2ccccc2F)C[C@@H](C)[C@H](OC)CN(C)C3=O)c1	none (no result: NRP1-CendR mod, PDI turbidity, ALR inh)
COc1ccc(NC(=O)CC2SC(=NCC3CCCO3)NC2=O)cc1 (centres undefined)	PglD DTNB 26 | PglD confirm inactive
CCC(Oc1ccccc1F)C(=O)NCCCn1ccnc1 (centres undefined)	PglD DTNB 37 | PglD confirm inactive
C[C@H](O)C#Cc1cnc2c(c1)C(=O)N([C@H](C)CO)C[C@H](C)[C@@H](CN(C)C(=O)CN1CCOCC1)O2	none (no result: NRP1-CendR mod, PDI turbidity, ALR inh)
CCOC(=O)c1ccc2nc(C)c(CC)c(Cl)c2c1	none
CC1=C(C(=O)OCc2ccccc2)C(/C=C/c2ccccc2)NC(=S)N1 (centres undefined)	PglD DTNB 21 (no result: ERp5 inh) | PglD confirm inactive
Cc1sc2nc(CSc3ccccc3)nc(NCCN(C)C)c2c1C	none (no result: ERp5 inh, PglD DTNB)
COc1ccc2c3c([nH]c2c1)[C@@H](CO)N(C(=O)Nc1ccc(F)cc1)CC31CCN(Cc2cc(F)ccc2F)CC1	none (no result: NRP1-CendR mod, ARNT-TACC3 inh, PglD DTNB, PDI turbidity, ALR inh)
O=C(COC(=O)c1ccc([N+](=O)[O-])s1)NC(=O)NCc1ccccc1	PglD DTNB 31 (no result: ARNT-TACC3 inh) | PglD confirm inactive
O=C1CSC(c2cccnc2)N1Cc1cccnc1 (centres undefined)	PglD DTNB 23 | PglD confirm inactive
O=C1OCCC1Sc1nnc(-c2ccc(Br)cc2)o1 (centres undefined)	PglD DTNB 34 (no result: ERp5 inh) | PglD confirm inactive
CCOC(=O)C1CCN(S(=O)(=O)c2ccc3c(c2)CC(=O)N3C)CC1	PglD DTNB 41 | PglD confirm inactive
C[C@@H]1CN([C@H](C)CO)C(=O)Cc2cc(NC(=O)Cc3ccccc3)ccc2O[C@H]1CN(C)Cc1ccc(C(F)(F)F)cc1	none (no result: NRP1-CendR mod, PDI turbidity, ALR inh)
CCN(CC)S(=O)(=O)c1ccc(S(=O)(=O)N2CCCC2C(=O)O)cc1 (centres undefined)	PglD DTNB 25 | PglD confirm inactive
CCCNC(=O)N1C[C@@H](C)[C@H](OC)CN(C)C(=O)c2ccc(NC(=O)CCC)cc2OC[C@@H]1C	none (no result: NRP1-CendR mod, PDI turbidity, ALR inh)
CCOc1ccc(-c2nnc(-c3cccs3)o2)cc1	PglD DTNB 27 (no result: ERp5 inh) | PglD confirm inactive
c1ccc(CCNc2nc3ccccc3n3nnnc23)cc1	PglD DTNB 25 (no result: ERp5 inh) | PglD confirm inactive
O=C(CNS(=O)(=O)c1ccc2ccccc2c1)OCc1nnc(-c2ccccc2)o1	PglD DTNB 34 (no result: ERp5 inh) | PglD confirm inactive
COc1ccc(-c2ccc3c(c2)O[C@@H](CN(C)Cc2cccnc2)[C@@H](C)CN([C@H](C)CO)S3(=O)=O)cc1	none (no result: NRP1-CendR mod, PDI turbidity, ALR inh)
COc1ccc(S(=O)(=O)N2CCCCC2)cc1NC(=S)Nc1ccccc1	PglD DTNB 23 (no result: ERp5 inh) | PglD confirm inactive
CCc1ccccc1NC(=O)C1CCN(C(=O)c2ccc([N+](=O)[O-])cc2)CC1	PglD DTNB 46 (no result: ARNT-TACC3 inh) | PglD confirm inactive
Cc1ccc2c(c1)C(c1ccncc1)=NNC(c1ccccc1)=N2	none
COCC(=O)Nc1ccc2c(c1)[C@@H]1C[C@@H](CC(=O)NCc3cc(F)ccc3F)O[C@@H](CO)[C@@H]1O2	none (no result: NRP1-CendR mod, ERp5 inh, PDI turbidity, ALR inh)
CCN1[C@@H]2Cn3c(ccc(-c4ccccc4)c3=O)[C@H]1[C@@H](C(=O)NC1CCC1)[C@@H]2CO	none (no result: NRP1-CendR mod, ERp5 inh, ARNT-TACC3 inh, PDI turbidity, ALR inh)
Cc1ccc(CCC(=O)Nc2ccc(N(C)C)cc2)o1	PglD DTNB 83, ALR inh 99 | PglD confirm inactive
COc1cc(C(=O)Nc2nnc(C(F)(F)F)s2)c([N+](=O)[O-])cc1OC	PglD DTNB 43 | PglD confirm inactive
Cc1ccc(NC(=O)c2ncn[nH]2)cc1	none (no result: PglD DTNB)
C[C@H]1CN([C@@H](C)CO)C(=O)Cc2cc(NC(=O)Cn3cnnn3)ccc2O[C@@H]1CN(C)Cc1ccc(Cl)c(Cl)c1	none (no result: NRP1-CendR mod, PDI turbidity, ALR inh)
COCCNC(=O)Cc1ccc(F)cc1	none (no result: PglD DTNB)
CC(=O)NC1C(=O)N(CCN2CCOCC2)c2ccc(Cl)cc21 (centres undefined)	PglD DTNB 25 | PglD confirm 48
CN1CCC(=O)N([C@H](CSc2ccccc2)c2ccccc2)CC1	none
Cc1ccc(S(=O)(=O)N(C)C[C@H]2Oc3ccc(NS(C)(=O)=O)cc3CC(=O)N([C@@H](C)CO)C[C@@H]2C)cc1	none (no result: NRP1-CendR mod, PDI turbidity, ALR inh)
CCC(C)[C@H](NC(=O)NC1CC1)C(=O)O (some centres undefined)	PglD DTNB 27 | PglD confirm inactive
CCSc1nnc(NC(=O)[C@@H](NC(=O)c2cccc(C)c2)C(C)C)s1	PglD DTNB 23 (no result: ERp5 inh, ALR inh) | PglD confirm inactive
Cc1cccc2[nH]c(CN(C)Cc3nc(CC4CC4)no3)nc12	PglD DTNB 36 | PglD confirm inactive
Cc1n[nH]c(=O)nc1N1CCN(c2ccccc2)CC1	ALR inh inconclusive (no result: ERp5 inh)
